Here are results for 39 compounds from the antibiotic and cytotoxicity screens of Wong et al. (2023).

The whole screen tested about 39,000 compounds, of which about 500 (1.3%) were called active. This excerpt belongs to a sample that is enriched for actives.

For the experiment, the system named is S. aureus RN4220. Description: growth inhibition call (relative growth <= 0.2). The following applies: 50 µM.
Consider `C[C@H]1CCCCO[C@H](CN(C)C(=O)CCC(F)(F)F)[C@@H](C)CN([C@@H](C)CO)C(=O)c2cc(NC(=O)Cc3ccccc3)ccc2O1`, for which the growth inhibition call is “inactive”.

Consider `CCCCc1nc(-c2ccc(OCCCN(CC)CC)cc2)cn1-c1ccc(Oc2ccc(Cl)cc2)cc1`, for which the growth inhibition call is “active”.

As for `C[C@H]1CN([C@@H](C)CO)S(=O)(=O)c2ccc(C#CC3(O)CCCC3)cc2O[C@H]1CN(C)C(=O)Cc1ccccc1`, the growth inhibition call was “inactive”.

With `Cc1ccccc1[C@@H](c1ncccc1C)N(C)C(=O)C1CCN(CCOc2ccc(Cl)cc2Cl)CC1`, the growth inhibition call is “active”.

Regarding `COc1cc(C(=O)N2CCN(CCN3C(=O)c4cccc5cccc(c45)C3=O)CC2)cc(OC)c1OC`, the growth inhibition call is “inactive”.

As for `C[C@H](CO)N1C[C@H](C)[C@@H](CN(C)S(C)(=O)=O)Oc2c(NC(=O)Nc3ccc(C(F)(F)F)cc3)cccc2C1=O`, the growth inhibition call is “inactive”.

As for `Cc1ccc(S(=O)(=O)Nc2ccc3c(c2)C(=O)N([C@@H](C)CO)C[C@H](C)[C@@H](CN(C)C(=O)Nc2ccc(C(F)(F)F)cc2)OCCCC[C@H](C)O3)cc1`, the growth inhibition call was “inactive”.

Turning to `O=C(C[C@@H]1CC[C@@H]2[C@H](COC[C@@H](O)CN2C(=O)Nc2ccc(Cl)c(Cl)c2)O1)NCc1ccncc1`, the growth inhibition call is “active”.

`C[C@H](CO)N1C[C@H](C)[C@@H](CN(C)Cc2ccccc2)Oc2ccc(NC(=O)Nc3ccc(C(F)(F)F)cc3)cc2C1=O`: the growth inhibition call was “inactive”.

For `Cc1cncc2cccc(S(=O)(=O)N[C@H]3CN[C@@H](COC(=O)NCCOCCOCCN)C3)c12`, the growth inhibition call was “inactive”.

With `CN(C)CCC=C1c2ccccc2COc2ccc(CC(=O)O)cc21.Cl`, the growth inhibition call was “active”.

On to `O=c1[nH]c(=O)n(C2CC(O)C(CO)O2)cc1F` (centres undefined), for which the growth inhibition call was “inactive”.

As for `O=C(CCCCCC(=O)Nc1ccccc1O)N/N=C/C[P+](c1ccccc1)(c1ccccc1)c1ccccc1`, the growth inhibition call was “inactive”.

Turning to `COc1ccc(NC(=O)N(C)C[C@@H]2OCCCC[C@H](C)Oc3ccc(NC(=O)Cc4ccccc4)cc3C(=O)N([C@@H](C)CO)C[C@@H]2C)cc1`, the growth inhibition call was “inactive”.

Regarding `C[C@H]1CN([C@@H](C)CO)C(=O)Cc2cc(NS(C)(=O)=O)ccc2O[C@H]1CN(C)S(=O)(=O)c1ccccc1`, the growth inhibition call was “inactive”.

On to `CCN(CC)C(=O)c1cccnc1`, for which the growth inhibition call was “inactive”.

Turning to `CC(=O)c1ccccc1OC[C@@H](O)CN(CCO)CCO`, the growth inhibition call was “inactive”.

For `C=CC1=C(C(=O)O)N2C(=O)C(NC(=O)C(=NO)c3csc(N)n3)C2SC1` (centres undefined), the growth inhibition call is “active”.

As for `C[C@H](CO)N1C[C@H](C)[C@H](CN(C)Cc2ccc(C(F)(F)F)cc2)Oc2ccc(NS(=O)(=O)c3ccc(Cl)cc3)cc2C1=O`, the growth inhibition call was “inactive”.

On to `Cc1cc(C(=O)c2cc3cc(Cl)ccc3o2)ccc1Cl`, for which the growth inhibition call is “inactive”.

On to `CO[C@@H]1CN(C)C(=O)c2ccc(NC(=O)Nc3cccc(Cl)c3)cc2OC[C@@H](C)N(C(=O)Nc2c(C)noc2C)C[C@H]1C`, for which the growth inhibition call was “inactive”.

With `Cc1noc(C)c1S(=O)(=O)N(C)C[C@@H]1OCCCC[C@@H](C)Oc2ccc(NS(=O)(=O)c3cn(C)cn3)cc2C(=O)N([C@@H](C)CO)C[C@H]1C`, the growth inhibition call was “inactive”.

As to `CC(C)c1ccccc1Cc1cc(C(=O)Nc2ccc(S(=O)(=O)c3ccccc3C(C)(C)C)cc2)c(O)c(O)c1O`, the growth inhibition call is “inactive”.

On to `C[C@@H]1CN([C@H](C)CO)C(=O)c2cc(NC(=O)CCC(F)(F)F)ccc2O[C@@H](C)CCCCO[C@@H]1CN(C)Cc1ccccc1`, for which the growth inhibition call is “inactive”.

Turning to `Cc1noc(C)c1NC(=O)N(C)C[C@H]1OCCCC[C@@H](C)Oc2ccc(NC(=O)NC3CCCCC3)cc2C(=O)N([C@H](C)CO)C[C@@H]1C`, the growth inhibition call was “inactive”.

With `C[n+]1ccn(C[C@@]2(C)[C@H](C(=O)O)N3C(=O)C[C@H]3S2(=O)=O)n1`, the growth inhibition call was “active”.

Consider `C[C@H]1CN([C@@H](C)CO)C(=O)c2cccc(NC(=O)CCCCCC(=O)Nc3ccccc3N)c2O[C@H]1CN(C)C(=O)Nc1cccc2ccccc12`, for which the growth inhibition call was “inactive”.

`Cc1cnccc1CN1C[C@H](C(=O)O)CC1=O`: the growth inhibition call was “inactive”.

For the compound `C[C@@H]1CN([C@H](C)CO)C(=O)c2cccc(NS(C)(=O)=O)c2O[C@H]1CN(C)C(=O)Nc1ccccc1`, the growth inhibition call is “inactive”.

As for `C[C@H](CO)N1C[C@H](C)[C@H](CN(C)S(=O)(=O)c2cn(C)cn2)Oc2ncc(-c3cc4ccccc4o3)cc2C1=O`, the growth inhibition call was “inactive”.

Turning to `C[C@@H]1CN([C@@H](C)CO)C(=O)c2cc(NC(=O)Nc3ccc(C(F)(F)F)cc3)ccc2O[C@@H]1CN(C)Cc1ccccc1`, the growth inhibition call is “inactive”.

On to `COc1ccc(NC(=O)Nc2ccc3c(c2)C(=O)N([C@H](C)CO)C[C@H](C)[C@@H](CN(C)C(=O)Nc2ccccc2)OCCCC[C@@H](C)O3)cc1`, for which the growth inhibition call is “inactive”.

As to `C[C@@H]1CN([C@H](C)CO)C(=O)c2cccc(NS(=O)(=O)c3cn(C)cn3)c2O[C@H]1CN(C)C(=O)NC1CCCCC1`, the growth inhibition call is “inactive”.

Regarding `C(=N\n1cnnc1)/c1ccco1`, the growth inhibition call is “inactive”.

As for `Cc1noc(C)c1NC(=O)Nc1ccc2c(c1)C(=O)N([C@H](C)CO)C[C@@H](C)[C@H](CN(C)Cc1ccc3c(c1)OCO3)OCCCC[C@@H](C)O2`, the growth inhibition call is “inactive”.

With `C[C@@H]1CN([C@@H](C)CO)C(=O)c2cc(NC(=O)Nc3ccc(C(F)(F)F)cc3)ccc2O[C@@H](C)CCCCO[C@H]1CN(C)S(=O)(=O)c1cn(C)cn1`, the growth inhibition call is “inactive”.

Turning to `Cc1noc(C)c1NC(=O)N(C)C[C@@H]1OCCCC[C@@H](C)Oc2ccc(NC(=O)Nc3ccc(F)cc3)cc2C(=O)N([C@@H](C)CO)C[C@H]1C`, the growth inhibition call is “inactive”.

For `COCC1=C(C(=O)OC(C)OC(=O)OC(C)C)N2C(=O)C(NC(=O)C(=NOC)c3csc(N)n3)C2SC1` (centres undefined), the growth inhibition call was “inactive”.

In the case of `Cc1ccc(S(=O)(=O)Nc2ccc3c(c2)C(=O)N([C@H](C)CO)C[C@H](C)[C@H](CN(C)C(=O)Nc2c(C)noc2C)OCCCC[C@H](C)O3)cc1`, the growth inhibition call is “inactive”.
